Data on five molecules can be found in PubChem BioAssay.

The nature of assay [1]: anti-His antibody binders, primary screen, artefact control for SMM control protein annotation, biochemical, small-molecule microarray, 635 nm fluorescence (AID 1128).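 Further: score merges feature fluorescence with signal-to-noise for each printed compound spot.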 Conditions: anti-His Alexa647 antibody binding, higher = more signal.
For assay [2], the system named is Human papillomavirus type 1a E7 protein (residues 1-88). As to the kind of experiment: HPV1a E7 small-molecule binders, primary screen, biochemical, small-molecule microarray, residues 1-88, 635 nm (AID 1129). Conditions: small-molecule microarray binding, fluorescence 635 nm; higher = more signal.
Assay [3] addresses Focal adhesion kinase 1 (Homo sapiens) (UniProt Q05397). As to the kind of experiment: small-molecule microarray binders of FAK, primary screen, biochemical, 635/667 nm fluorescence, BSA, DTT (AID 1130).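 Further: composite of spot emission at 667 nm and signal to noise over triplicate slides.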 The settings on record: PTK2 binding, 635 nm fluorescence, higher = more signal.
The test system of assay [4] is Fibrinogen (Alexa647-labelled). As to the kind of experiment: fibrinogen binders on compound microarrays, profiling panel, artefact control for SMM control-protein annotation, biochemical, small-molecule microarray, 635/667 nm fluorescence (AID 1131).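 Further: z-score merges 667 nm fluorescence with per-spot signal-to-noise over triplicate slides.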 Conditions: fibrinogen-A647 binding fluorescence, higher = more signal.
Assay [5] addresses Follistatin (Homo sapiens) (UniProt P19883). The experiment in a line: follistatin binders on small-molecule microarrays, primary screen, biochemical, small-molecule microarray, 635/667 nm fluorescence (AID 1132). Conditions: FST binding, 635 nm fluorescence, higher = more signal.
In assay [6] the target is Fibroblast growth factor 2 (Homo sapiens) (UniProt P09038). The experiment in a line: FGF2 binders on small-molecule microarrays, primary screen, biochemical, small-molecule microarray, 635/667 nm fluorescence (AID 1133). Conditions: small-molecule microarray binding, FGF2, fluorescence 635/667; higher = more signal.
Sequence of Fibroblast growth factor 2 (Homo sapiens) (P09038 whole entry, looked up): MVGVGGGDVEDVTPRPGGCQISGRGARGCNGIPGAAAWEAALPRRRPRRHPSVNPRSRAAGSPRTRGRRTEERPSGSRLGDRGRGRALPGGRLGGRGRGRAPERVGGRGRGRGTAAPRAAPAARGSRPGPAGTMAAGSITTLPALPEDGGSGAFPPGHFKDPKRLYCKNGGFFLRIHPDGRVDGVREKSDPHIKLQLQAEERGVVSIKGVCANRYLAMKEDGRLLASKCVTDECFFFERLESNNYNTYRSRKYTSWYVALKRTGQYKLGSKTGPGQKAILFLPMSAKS
Assay [7] is described as follows: mitochondrial membrane potential change in A549 cells, profiling panel, cell-based, JC-1 fluorescence, basal, 24 h, 100 nL (AID 1138).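 Further: A549 lung adenocarcinoma cells under basal conditions with no added stimulus; test concentration not given here.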 Conditions: higher = more signal.
In assay [8] the test system is Lefty1. The experiment in a line: Lefty1 binders on small-molecule microarrays, primary screen, biochemical, small-molecule microarray, 635/667 nm fluorescence (AID 1139). The settings on record: small-molecule microarray binding, fluorescence 635/667; higher = more signal.
In assay [9] the test system is wheat germ agglutinin (Triticum aestivum), Alexa647-labelled. The experiment in a line: wheat germ agglutinin binders on compound microarrays, profiling panel, artefact control for SMM control-protein annotation, biochemical, small-molecule microarray, 635/667 nm fluorescence (AID 1140).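 Further: score merges 667 nm feature emission with signal to noise over triplicate slides.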 The settings on record: WGA-A647 binding, 635 nm fluorescence, higher = more signal.

For assay [10], the target named is Luciferin 4-monooxygenase (Photinus pyralis) (UniProt P08659). As to the kind of experiment: firefly luciferase enzyme inhibitors, primary screen, biochemical, luminescence, purified enzyme, 2006 set (AID 1141).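 Further: cell-free assay with purified firefly luciferase at 100 ng per well in PBS; test concentration not given here.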 The settings on record: SteadyGlo luminescence, 30 min, higher = more signal, called active from +8 up or from −8 down.
Sequence of Luciferin 4-monooxygenase (Photinus pyralis) (P08659 whole entry, looked up): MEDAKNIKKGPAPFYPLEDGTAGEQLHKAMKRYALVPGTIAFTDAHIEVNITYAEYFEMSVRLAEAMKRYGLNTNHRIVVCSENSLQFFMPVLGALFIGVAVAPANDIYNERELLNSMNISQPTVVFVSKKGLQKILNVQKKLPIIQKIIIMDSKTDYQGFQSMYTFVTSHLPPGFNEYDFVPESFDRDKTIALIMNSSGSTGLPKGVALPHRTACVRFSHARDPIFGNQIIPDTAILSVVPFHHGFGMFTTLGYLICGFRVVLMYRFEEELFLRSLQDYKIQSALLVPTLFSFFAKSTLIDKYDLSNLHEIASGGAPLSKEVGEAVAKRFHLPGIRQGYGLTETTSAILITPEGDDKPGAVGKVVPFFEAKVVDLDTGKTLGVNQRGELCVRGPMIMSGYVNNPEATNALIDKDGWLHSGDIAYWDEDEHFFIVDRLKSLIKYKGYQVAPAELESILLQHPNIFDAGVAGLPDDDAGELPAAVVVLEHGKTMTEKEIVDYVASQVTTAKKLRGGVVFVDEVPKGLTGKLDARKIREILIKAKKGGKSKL
Assay [11] relates to Wnt5a (protein binding on small-molecule microarray). As to the kind of experiment: Wnt5a binders on small-molecule microarray, primary screen, biophysical, 635/667 nm fluorescence (AID 1142).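 Further: fluorescence read at 667 nm with signal to noise per printed feature.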 Conditions: 635 nm fluorescence, higher = more signal.
Assay [12] in a line: cell viability in Huh7 cells, primary screen, cytotoxicity control for HCV replication inhibitor project, CellTiter-Glo luminescence, basal, 48 h (AID 1143).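 Further: Huh7 hepatoma cells carrying a hepatitis C replication reporter with no stimulus; test concentration not given here.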 Conditions: Huh7 HCV replicon, higher = more signal, called active from +8 up or from −8 down.
The nature of assay [13]: P. aeruginosa biofilm formation inhibitors, primary screen, PAO1 strain, BacTiter-Glo luminescence, LB-PBS (AID 1144). Conditions: 12 h, higher = more signal.
Assay [14] in a line: CREB reporter modulators without forskolin, primary screen, cell-based, PC12, CRE-LacZ reporter, unstimulated (AID 1145). Conditions: no forskolin, luminescence, 4.5 h, higher = more signal, called active from +8 up or from −8 down.
Assay [15] in a line: CREB reporter modulators under forskolin, primary screen, cell-based, PC12, CRE-LacZ reporter, forskolin-stimulated (AID 1146).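 Further: PC12 cells with 6xCRE LacZ reporter stimulated by forskolin 10 µM; beta-galactosidase reporter signal reflecting CREB driven transcription.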 The settings on record: luminescence, 4.5 h, higher = more signal, called active from +8 up or from −8 down.
The target of assay [16] is Streptavidin (Streptomyces avidinii) (UniProt P22629). As to the kind of experiment: streptavidin binders on small-molecule microarray, primary screen, artefact control for SMM compound annotation, biophysical, 635/667 nm fluorescence (AID 1147).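 Further: signal reflects streptavidin binding to arrayed compounds as a control protein.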 The settings on record: streptavidin binding, higher = more signal.
Sequence of Streptavidin (Streptomyces avidinii) (P22629 whole entry, looked up): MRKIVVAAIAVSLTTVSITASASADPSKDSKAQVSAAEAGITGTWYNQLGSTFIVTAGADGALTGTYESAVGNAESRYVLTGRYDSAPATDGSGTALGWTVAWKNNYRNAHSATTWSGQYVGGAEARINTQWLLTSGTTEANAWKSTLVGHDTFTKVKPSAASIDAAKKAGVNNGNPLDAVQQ
A short description of assay [17]: small-molecule binders of probe aInhba, primary screen, biochemical, small-molecule microarray, 635/667 nm fluorescence (AID 1148).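 Further: score merges 667nm spot fluorescence with signal-to-noise for antibody binding to printed compounds.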 The settings on record: higher = more signal.
In assay [18] the target is Torsin-1A (Homo sapiens) (UniProt O14656). As to the kind of experiment: torsin A binders from cell lysate, primary screen, small-molecule microarray, wild-type, 635/667 nm (AID 1149). The settings on record: COS7 hTOR1A-WT lysate, 635 nm fluorescence, higher = more signal.
Sequence of Torsin-1A (Homo sapiens) (O14656 whole entry, looked up): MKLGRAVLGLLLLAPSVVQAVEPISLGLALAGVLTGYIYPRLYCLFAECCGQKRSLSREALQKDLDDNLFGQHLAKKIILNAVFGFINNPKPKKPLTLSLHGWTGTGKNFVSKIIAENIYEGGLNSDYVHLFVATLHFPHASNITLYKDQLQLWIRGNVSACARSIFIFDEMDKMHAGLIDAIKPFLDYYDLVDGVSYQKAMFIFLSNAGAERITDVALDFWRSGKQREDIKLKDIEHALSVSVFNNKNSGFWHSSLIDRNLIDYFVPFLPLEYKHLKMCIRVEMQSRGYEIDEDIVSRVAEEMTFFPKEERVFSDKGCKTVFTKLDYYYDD
The target is the same in assay [19]. As to the kind of experiment: small-molecule binders of mutant TOR1A in lysate, primary screen, cell lysate, small-molecule microarray, COS7 lysate, 635/667 nm fluorescence (AID 1150).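 Further: score pools 667 nm emission and signal to noise measuring lysate protein binding.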 The settings on record: COS7 hTOR1A mutant lysate, 635 nm fluorescence, higher = more signal.
For assay [20], the system named is Sonic hedgehog protein (Shh). As to the kind of experiment: small-molecule binders of Shh protein, primary screen, biochemical, small-molecule microarray, 635/667 nm fluorescence (AID 1151).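 Further: Shh protein binding to compounds spotted on small-molecule microarray slides; score combines spot fluorescence intensity with signal-to-noise across triplicate slides.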 The settings on record: small-molecule microarray binding, 635 nm fluorescence; higher = more signal.

The source made the active and inactive calls. Unless noted, how the calls were made is not given here.

Sequence of Focal adhesion kinase 1 (Homo sapiens) (Q05397 whole entry, looked up): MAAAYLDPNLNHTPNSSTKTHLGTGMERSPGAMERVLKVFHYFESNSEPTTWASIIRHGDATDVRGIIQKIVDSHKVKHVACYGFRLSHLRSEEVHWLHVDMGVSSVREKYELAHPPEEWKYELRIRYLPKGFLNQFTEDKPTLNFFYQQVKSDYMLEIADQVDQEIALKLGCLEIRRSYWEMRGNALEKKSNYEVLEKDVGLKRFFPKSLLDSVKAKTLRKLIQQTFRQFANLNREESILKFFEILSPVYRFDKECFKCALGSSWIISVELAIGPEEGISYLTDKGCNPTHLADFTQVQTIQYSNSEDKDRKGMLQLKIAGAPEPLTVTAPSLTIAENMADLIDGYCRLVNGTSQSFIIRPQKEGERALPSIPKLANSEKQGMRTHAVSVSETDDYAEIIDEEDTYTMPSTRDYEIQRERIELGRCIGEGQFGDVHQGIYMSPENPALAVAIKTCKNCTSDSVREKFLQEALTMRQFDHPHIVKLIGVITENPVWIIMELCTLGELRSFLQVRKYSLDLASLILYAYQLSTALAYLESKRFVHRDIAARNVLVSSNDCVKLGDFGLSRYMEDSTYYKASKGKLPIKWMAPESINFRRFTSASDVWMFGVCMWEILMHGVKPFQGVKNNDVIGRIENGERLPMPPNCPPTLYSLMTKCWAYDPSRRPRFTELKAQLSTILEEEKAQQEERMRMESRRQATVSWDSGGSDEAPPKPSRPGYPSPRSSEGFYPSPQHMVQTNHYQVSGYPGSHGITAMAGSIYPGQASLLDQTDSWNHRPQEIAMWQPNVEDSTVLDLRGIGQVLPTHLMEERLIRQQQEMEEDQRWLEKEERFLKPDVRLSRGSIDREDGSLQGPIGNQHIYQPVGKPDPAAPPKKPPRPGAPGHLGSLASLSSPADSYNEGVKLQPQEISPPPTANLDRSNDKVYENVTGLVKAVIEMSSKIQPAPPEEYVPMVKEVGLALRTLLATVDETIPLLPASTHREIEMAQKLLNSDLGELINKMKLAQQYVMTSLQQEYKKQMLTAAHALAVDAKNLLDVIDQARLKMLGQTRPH
Sequence of Follistatin (Homo sapiens) (P19883 whole entry, looked up): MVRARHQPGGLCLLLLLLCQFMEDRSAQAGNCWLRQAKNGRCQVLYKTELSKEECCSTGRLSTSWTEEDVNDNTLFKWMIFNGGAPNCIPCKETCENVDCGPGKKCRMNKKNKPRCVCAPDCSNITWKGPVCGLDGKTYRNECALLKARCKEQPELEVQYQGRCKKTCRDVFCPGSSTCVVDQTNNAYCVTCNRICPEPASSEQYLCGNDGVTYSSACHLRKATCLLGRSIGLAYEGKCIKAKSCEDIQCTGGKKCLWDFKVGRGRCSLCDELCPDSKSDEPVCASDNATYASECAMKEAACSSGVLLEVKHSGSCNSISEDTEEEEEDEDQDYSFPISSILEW

For the molecule `CN(C)CCCC[C@@H]1NC(=O)[C@@H]2C[C@H](C(=O)NCCCCCCN)[C@H](c3ccc(O)cc3)N2C1=O`, the composite z-score in assay [1] came out at 0.297; in assay [2] it was 1.19; in [3], 1.55; in assay [4], 0.763; in assay [5] it was 1.35; in assay [6] it was 0.787. The composite z-score in assay [8] was 0.829; in assay [9], 0.998; in [11] it was 0.346; in [16], 1.19; in assay [17], 0.554; in assay [18], 0.613. The composite z-score in [19] is 0.901; in assay [20], 0.945. The z-score in [7] is -0.729; in assay [10], 0.37 (inactive); in [12], 0.255 (inactive); in [13], -0.481 (inactive); in assay [14] it was -0.122 (inactive); in assay [15], 0.208 (inactive).
As to `COc1c(C)cc(-c2cc3c(c(-c4ccccc4)n2)[Si](C(C)C)(C(C)C)O[C@H]3c2ccccc2)cc1C`, the composite z-score is 0.235 in assay [1]; -0.26 in assay [2]; -0.0638 in assay [3]; -0.243 in [4]; 0.145 in assay [5]; -0.212 in [6]. Further, the composite z-score in assay [8] was 0.377; in assay [9], 0.124; in assay [11], -0.0797; in [16] it was -0.0096; in [17], -0.119; in [18], -0.381. The values for the composite z-score in assay [19] and in assay [20] were -0.22 and 0.618, respectively. Also, the z-score in assay [7] was 0.125; in [10], 0.407 (inactive); in assay [12] it was 0.393 (inactive); in assay [13], -0.0188 (inactive); in assay [14], -0.244 (inactive); in assay [15] it was -0.0226 (inactive).
With `Cc1ccc(N2C(=O)c3ccccc3[C@@H](C(=O)NC(C)C)[C@@H]2c2ccc(CO)cc2)nc1`, the composite z-score was 0.621 in assay [1]; 0.708 in assay [2]; -0.291 in assay [3]; -0.756 in assay [4]; 0.931 in assay [5]; 1.55 in assay [6]. Also, the composite z-score in assay [8] is -0.362; in [9], 0.692; in assay [11], 0.635; in assay [16], -0.896; in assay [17], -0.104; in assay [18], -1.73. Further, the composite z-score in assay [19] was 2.08; in assay [20], -0.473. For the same molecule, the z-score in [7] was -1.05; in [10], 1.25 (inactive); in [12] it was -2.73 (inactive); in assay [13], -1.83 (inactive); in assay [14] it was 0.351 (inactive); in assay [15] it was 0.807 (inactive).
Turning to `O=C1OCCC/C=C\[C@H]2OC34C=CCN(Cn5nnc6ccccc65)C(=O)[C@H]3N(CCCO)C(=O)[C@@H]4C12` (stereo not given in full), the composite z-score in assay [1] was 3.1; in assay [2] it was -0.162; in assay [3] it was -0.0245; in assay [4] it was -1.94; in assay [5], -0.99; in assay [6] it was -1.06. Also, the composite z-score in assay [8] is -0.517; in [9] it was -0.107; in assay [11], -0.8; in assay [16], -1.29; in [17], -0.182; in [18], -2.04. In addition, the composite z-score in assay [19] is 1.14; in assay [20] it was -0.144. Moreover, the z-score in assay [7] is -0.275; in [10] it was 0.656 (inactive); in assay [12] it was 0.464 (inactive); in [13], -0.354 (inactive); in assay [14], -0.623 (inactive); in assay [15] it was 0.168 (inactive).
Turning to `O=C1C2C=CC(C(O)c3ccc(-c4ccccc4)s3)N(Nc3ccccc3F)C2C(=O)N1c1ccccc1` (stereo not given), the composite z-score in assay [1] was found to be 1.29; in assay [2], 1.21; in [3] it was 0.816; in assay [4], 0.997; in assay [5], 1.18; in [6], 1.16. Further, the composite z-score in assay [8] is 0.133; in assay [9], 0.994; in assay [11], 0.26; in assay [16], 1.06; in [17], -0.205; in assay [18] it was 0.254. The composite z-score is 0.404 in assay [19] and 0.433 in [20]. Moreover, the z-score in assay [7] was -1.12; in assay [10] it was -0.324 (inactive); in [12] it was 0.0093 (inactive); in assay [13], -0.729 (inactive); in [14] it was 0.629 (inactive); in [15] it was 0.383 (inactive).
